The values that follow come from the supplement of paper PMC12819154, “High-throughput peptide-centric local stability assay extends protein–ligand identification to membrane proteins, tissues and bacteria” (Nature Structural & Molecular Biology, 2025).

Compound in the test: CN[C@@H]1C[C@H]2O[C@@](C)([C@@H]1OC)n1c3ccccc3c3c4c(c5c6ccccc6n2c5c31)C(=O)NC4 [staurosporine]
In words: log2 fold change of tryptic peptide abundance, ligand vs vehicle (limited proteolysis) (log2 ratio); higher = more trypsin-susceptible (destabilized). The settings on record: ligand concentration: 20 uM; sample: mouse liver crude lysate; replicate design: treated separately.

Sequence of UniProt P19157 (P19157 whole entry): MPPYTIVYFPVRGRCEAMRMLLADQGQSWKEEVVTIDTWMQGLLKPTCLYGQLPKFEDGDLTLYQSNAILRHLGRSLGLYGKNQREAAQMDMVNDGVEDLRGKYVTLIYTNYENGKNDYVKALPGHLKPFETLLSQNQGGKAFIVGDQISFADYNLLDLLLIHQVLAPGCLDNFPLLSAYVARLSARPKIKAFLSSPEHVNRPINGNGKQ
Sequence of UniProt Q61268 (Q61268 whole entry): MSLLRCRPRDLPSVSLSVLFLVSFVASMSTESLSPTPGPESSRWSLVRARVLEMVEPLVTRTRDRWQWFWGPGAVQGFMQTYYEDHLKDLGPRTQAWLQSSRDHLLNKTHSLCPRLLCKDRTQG
Sequence of UniProt P14246 (P14246 whole entry): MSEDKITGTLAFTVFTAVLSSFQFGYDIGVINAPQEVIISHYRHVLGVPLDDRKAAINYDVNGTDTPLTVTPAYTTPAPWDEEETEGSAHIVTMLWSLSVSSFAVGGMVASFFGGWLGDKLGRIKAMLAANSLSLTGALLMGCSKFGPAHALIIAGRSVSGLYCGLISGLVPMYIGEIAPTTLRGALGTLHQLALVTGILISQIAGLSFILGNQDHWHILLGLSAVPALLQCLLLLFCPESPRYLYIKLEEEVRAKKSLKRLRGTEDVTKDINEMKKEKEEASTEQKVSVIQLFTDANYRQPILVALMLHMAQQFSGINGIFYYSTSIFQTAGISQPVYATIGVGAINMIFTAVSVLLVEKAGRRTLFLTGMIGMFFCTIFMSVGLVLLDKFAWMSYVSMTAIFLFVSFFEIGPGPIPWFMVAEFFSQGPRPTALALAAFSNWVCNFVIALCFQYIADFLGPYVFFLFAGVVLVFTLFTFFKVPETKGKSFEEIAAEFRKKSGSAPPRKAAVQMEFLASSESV
Sequence of UniProt Q99MK8 (Q99MK8 whole entry): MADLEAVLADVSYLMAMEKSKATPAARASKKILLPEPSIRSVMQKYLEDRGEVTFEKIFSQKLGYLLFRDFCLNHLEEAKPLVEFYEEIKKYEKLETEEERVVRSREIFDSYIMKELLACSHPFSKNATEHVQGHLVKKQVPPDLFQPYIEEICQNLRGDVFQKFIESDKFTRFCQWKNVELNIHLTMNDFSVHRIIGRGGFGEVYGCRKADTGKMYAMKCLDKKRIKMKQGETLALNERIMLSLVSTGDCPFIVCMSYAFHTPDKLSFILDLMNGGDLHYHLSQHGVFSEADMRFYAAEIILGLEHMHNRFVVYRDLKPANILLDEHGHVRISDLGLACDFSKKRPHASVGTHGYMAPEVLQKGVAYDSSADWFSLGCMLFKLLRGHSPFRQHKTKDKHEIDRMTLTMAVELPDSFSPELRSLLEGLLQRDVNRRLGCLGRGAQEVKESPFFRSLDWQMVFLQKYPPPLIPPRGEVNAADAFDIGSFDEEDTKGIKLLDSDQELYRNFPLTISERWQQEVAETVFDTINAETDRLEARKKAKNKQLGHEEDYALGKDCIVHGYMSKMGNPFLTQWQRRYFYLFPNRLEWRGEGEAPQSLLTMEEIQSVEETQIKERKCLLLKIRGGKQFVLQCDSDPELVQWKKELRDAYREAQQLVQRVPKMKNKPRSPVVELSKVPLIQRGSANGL
Sequence of UniProt P97872 (P97872 whole entry): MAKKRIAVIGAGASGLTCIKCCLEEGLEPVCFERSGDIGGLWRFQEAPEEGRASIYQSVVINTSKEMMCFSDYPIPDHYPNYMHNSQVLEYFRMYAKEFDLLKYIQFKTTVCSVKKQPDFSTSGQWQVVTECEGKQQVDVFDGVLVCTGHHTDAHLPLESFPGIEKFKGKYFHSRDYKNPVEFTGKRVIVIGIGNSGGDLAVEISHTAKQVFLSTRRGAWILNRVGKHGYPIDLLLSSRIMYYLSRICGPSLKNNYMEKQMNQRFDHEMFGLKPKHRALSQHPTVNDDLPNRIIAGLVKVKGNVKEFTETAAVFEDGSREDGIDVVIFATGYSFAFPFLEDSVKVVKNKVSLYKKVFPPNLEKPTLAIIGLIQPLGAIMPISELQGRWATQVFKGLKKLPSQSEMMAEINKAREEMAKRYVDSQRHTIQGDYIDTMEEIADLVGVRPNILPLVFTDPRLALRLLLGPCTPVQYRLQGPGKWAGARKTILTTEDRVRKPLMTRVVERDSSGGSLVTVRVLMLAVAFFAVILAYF
Sequence of UniProt O89023 (O89023 whole entry): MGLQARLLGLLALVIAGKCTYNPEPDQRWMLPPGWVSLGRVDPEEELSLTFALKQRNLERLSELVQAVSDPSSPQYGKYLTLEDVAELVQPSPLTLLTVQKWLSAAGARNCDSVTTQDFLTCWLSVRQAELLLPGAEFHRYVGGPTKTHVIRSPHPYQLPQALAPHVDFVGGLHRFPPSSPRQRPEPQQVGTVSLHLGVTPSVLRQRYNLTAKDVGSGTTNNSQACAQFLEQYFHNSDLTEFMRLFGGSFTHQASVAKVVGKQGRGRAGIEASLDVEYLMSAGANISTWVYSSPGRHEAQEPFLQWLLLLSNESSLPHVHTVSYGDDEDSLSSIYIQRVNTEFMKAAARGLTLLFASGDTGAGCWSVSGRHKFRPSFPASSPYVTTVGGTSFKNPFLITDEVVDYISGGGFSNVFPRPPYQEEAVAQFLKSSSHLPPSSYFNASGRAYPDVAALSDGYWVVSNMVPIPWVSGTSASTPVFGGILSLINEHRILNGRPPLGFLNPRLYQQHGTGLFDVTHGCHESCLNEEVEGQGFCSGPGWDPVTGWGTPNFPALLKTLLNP
Sequence of UniProt Q8VI63 (Q8VI63 whole entry): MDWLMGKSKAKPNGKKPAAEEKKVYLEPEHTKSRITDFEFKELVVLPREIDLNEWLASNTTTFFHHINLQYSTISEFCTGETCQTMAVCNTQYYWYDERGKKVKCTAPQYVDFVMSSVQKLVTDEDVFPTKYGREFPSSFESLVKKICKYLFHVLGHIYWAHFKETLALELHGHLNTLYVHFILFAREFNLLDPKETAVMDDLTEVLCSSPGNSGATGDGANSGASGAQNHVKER
Sequence of UniProt Q3UTQ8 (Q3UTQ8 whole entry): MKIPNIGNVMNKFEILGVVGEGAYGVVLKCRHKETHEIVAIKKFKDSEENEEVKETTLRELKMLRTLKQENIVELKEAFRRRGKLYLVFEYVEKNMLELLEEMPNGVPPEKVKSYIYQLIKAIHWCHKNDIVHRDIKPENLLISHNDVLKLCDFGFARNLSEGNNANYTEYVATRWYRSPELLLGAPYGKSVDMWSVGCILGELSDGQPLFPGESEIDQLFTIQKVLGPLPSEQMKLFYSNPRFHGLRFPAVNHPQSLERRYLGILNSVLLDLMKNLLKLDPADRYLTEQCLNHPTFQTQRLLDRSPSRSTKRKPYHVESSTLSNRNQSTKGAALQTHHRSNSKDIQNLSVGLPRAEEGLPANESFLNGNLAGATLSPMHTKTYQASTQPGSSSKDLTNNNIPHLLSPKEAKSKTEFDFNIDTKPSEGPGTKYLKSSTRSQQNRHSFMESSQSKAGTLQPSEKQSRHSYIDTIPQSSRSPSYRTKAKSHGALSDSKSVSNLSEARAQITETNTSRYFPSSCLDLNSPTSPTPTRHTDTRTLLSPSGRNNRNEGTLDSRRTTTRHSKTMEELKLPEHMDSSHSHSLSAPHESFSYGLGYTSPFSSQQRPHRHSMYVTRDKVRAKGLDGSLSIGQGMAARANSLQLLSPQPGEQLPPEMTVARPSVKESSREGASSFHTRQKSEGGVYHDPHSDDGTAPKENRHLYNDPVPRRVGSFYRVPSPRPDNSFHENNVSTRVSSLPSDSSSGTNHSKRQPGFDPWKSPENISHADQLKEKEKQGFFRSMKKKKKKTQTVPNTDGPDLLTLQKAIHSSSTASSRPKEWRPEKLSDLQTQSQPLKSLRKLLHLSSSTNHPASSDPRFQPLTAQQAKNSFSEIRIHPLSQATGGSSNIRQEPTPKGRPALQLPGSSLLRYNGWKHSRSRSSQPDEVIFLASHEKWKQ
Sequence of UniProt Q922S4 (Q922S4 whole entry): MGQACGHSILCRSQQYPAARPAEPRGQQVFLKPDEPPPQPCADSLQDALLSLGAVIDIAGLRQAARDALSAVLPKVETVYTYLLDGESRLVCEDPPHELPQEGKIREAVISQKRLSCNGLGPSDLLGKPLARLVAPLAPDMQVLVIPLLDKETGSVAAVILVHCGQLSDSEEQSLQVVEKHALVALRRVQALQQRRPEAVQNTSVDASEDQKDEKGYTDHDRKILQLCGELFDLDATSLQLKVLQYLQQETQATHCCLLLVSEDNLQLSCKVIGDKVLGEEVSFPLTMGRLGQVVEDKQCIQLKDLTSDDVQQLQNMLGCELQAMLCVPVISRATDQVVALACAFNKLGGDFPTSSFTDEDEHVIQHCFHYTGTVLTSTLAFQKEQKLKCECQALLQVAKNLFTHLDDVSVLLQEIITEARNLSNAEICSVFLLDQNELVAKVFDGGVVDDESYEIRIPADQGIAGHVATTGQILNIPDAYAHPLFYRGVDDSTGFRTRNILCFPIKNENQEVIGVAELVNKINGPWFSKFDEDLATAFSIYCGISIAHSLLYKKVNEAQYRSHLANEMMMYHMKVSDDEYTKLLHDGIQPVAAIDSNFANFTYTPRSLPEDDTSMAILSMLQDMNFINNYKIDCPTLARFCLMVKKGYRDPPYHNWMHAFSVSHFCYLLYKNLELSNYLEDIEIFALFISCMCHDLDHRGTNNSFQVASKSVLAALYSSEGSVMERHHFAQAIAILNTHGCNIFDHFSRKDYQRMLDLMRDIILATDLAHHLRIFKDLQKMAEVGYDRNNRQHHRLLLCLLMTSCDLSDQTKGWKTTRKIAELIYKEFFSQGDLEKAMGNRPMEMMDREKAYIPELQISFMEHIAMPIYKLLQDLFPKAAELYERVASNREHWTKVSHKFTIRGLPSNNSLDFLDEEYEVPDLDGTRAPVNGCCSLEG
Sequence of UniProt P33622 (P33622 whole entry): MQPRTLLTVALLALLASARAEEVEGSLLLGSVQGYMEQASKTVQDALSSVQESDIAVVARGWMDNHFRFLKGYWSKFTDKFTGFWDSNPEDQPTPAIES

As for “UniProt P33622 (peptide sequence: GWMDNHFR, peptide start residue: 61)”, the log2 fold change was 0.483.
For “UniProt Q80ZW0 (peptide sequence: YSLLAEIGR, peptide start residue: 207)” the value was -0.855; for “UniProt Q8BGS7 (peptide sequence: LFQLPTPPLSR, peptide start residue: 35)”, 0.348; for “UniProt P19157 (peptide sequence: AFLSSPEHVNRPINGNGK, peptide start residue: 192)”, -0.521.
Take “UniProt Q8C878 (peptide sequence: LPEHCIEYVR, peptide start residue: 245)”: the log2 fold change was found to be 0.505.
For “UniProt Q2NL51 (peptide sequence: LCDFGSAK, peptide start residue: 198)” the value was -4.01.
Then “UniProt O88643 (peptide sequence: LTDFGFCAQITPEQSKR, peptide start residue: 384)”, with -2.39.
Then “UniProt Q3UTQ8 (peptide sequence: DIKPENLLISHNDVLK, peptide start residue: 135)”, with -1.56; and “UniProt O89023 (peptide sequence: VNTEFMK, peptide start residue: 339)”, with -0.234.
With “UniProt P97872 (peptide sequence: DSSGGSLVTVR, peptide start residue: 507)”, the log2 fold change was -1.1.
Then “UniProt Q9DC61 (peptide sequence: QVLATHSR, peptide start residue: 451)”, with -1.12; and “UniProt Q61268 (peptide sequence: TQAWLQSSR, peptide start residue: 94)”, with 0.77; and “UniProt Q8VI63 (peptide sequence: ITDFEFK, peptide start residue: 35)”, with 0.579.
Then “UniProt P14246 (peptide sequence: HVLGVPLDDR, peptide start residue: 44)”, with 0.702; and “UniProt Q9DC28 (peptide sequence: FDDKPDYSYLR, peptide start residue: 260)”, with -0.751; and “UniProt Q922S4 (peptide sequence: AMGNRPMEMMDR, peptide start residue: 838)”, with 0.447.
Turning to “UniProt O88630 (peptide sequence: MNTLANRFPAVNSLIQR, peptide start residue: 205)”, the log2 fold change worked out at 0.676.
Turning to “UniProt Q99MK8 (peptide sequence: DLKPANILLDEHGHVR, peptide start residue: 317)”, the log2 fold change is -0.735.
